In PubChem BioAssay AID720582 (The Scripps Research Institute Molecular Screening Center, 2013):
The whole screen tested about 370,000 compounds, of which about 2,300 (0.62%) were called active.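 How the source made its calls: active means inhibition above a per-campaign cutoff equal to the mean of compounds falling between control-based bounds plus 3 SD (cut at about 20% in these data); inactive means the rest.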 The full list was thinned out, with actives kept by preference.

Target: Disintegrin and metalloproteinase domain-containing protein 10 (Homo sapiens) (UniProt O14672)
Test: human ADAM10 inhibitors, primary screen, biochemical, QFRET, HTS (AID 720582);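 further: 0% = DMSO wells while the 100% control is not disclosed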
Details: recombinant ADAM10, EDANS/DABCYL FRET peptide cleavage, 3 h; at 7 µM; stronger effect = higher value

Sequence of Disintegrin and metalloproteinase domain-containing protein 10 (Homo sapiens) (O14672 214-748 limits assumed): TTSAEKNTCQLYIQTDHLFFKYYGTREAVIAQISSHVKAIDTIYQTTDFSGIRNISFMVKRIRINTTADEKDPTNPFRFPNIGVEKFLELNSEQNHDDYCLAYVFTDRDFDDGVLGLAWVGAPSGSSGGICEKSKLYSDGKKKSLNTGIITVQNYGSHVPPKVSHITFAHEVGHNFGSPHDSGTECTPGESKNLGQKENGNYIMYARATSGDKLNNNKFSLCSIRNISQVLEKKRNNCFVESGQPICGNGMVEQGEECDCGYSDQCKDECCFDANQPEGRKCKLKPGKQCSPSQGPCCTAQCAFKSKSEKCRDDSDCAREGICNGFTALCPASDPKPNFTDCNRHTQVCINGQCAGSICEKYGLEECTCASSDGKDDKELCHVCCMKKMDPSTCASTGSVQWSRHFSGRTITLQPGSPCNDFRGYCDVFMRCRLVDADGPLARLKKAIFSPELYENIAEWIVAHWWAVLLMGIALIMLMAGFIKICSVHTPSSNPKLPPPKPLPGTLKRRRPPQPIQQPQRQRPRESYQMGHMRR

SMILES	inhibition
O=c1[nH]c2ccccc2n1C1CCN(C(c2ccnc3ccccc23)c2nnnn2Cc2ccccc2)CC1 (stereo not given)	-0.89% (inactive)
O=c1[nH]c2ccccc2n1C1CCN(C(c2ccccc2)c2nnnn2Cc2ccccc2)CC1 (stereo not given)	-9.55% (inactive)
Cc1ccccc1CCC[C@@H](CC1CCCCC1)CN(C)C(=O)Oc1ccccc1	1.44% (inactive)
Cc1ccc(-c2nc3ccccc3c(=O)n2-c2ccc(Br)cn2)cc1	8.84% (inactive)
O=C1C2(Cl)C3(Cl)C4(Cl)C(Cl)(Cl)C5(Cl)C3(Cl)C1(Cl)C5(Cl)C24Cl (stereo not given)	31.6% (active)
CCOP(=O)(OCC)C(O)c1ccc(OC)cc1OC (stereo not given)	1.75% (inactive)
COC(=O)C1=C(c2cccc(OCc3ccccc3)c2)C[C@@H]2CC[C@H]1N2C(=O)NCc1ccc(Br)cc1	19.1% (inactive)
COC(=O)C1=C(c2ccc(-c3ccccc3)c(F)c2)C[C@@H]2CC[C@H]1N2C(=O)NCc1ccc(F)cc1	28.2% (active)
COP(=O)(Sc1ccccc1)C(Cc1ccccc1)NC(=O)OCc1ccccc1 (stereo not given)	2.57% (inactive)
CN1CCC(N(C)Cc2cccnc2)CC1	-14.6% (inactive)
CO[C@H]([C@H](C)/C=C/N(C)C=O)[C@@H](C)C(=O)CC[C@H](C)[C@H](O)[C@H](C)[C@H]1OC(=O)/C=C/C(C)=C/[C@H](O)[C@H](OC)C[C@@H]2C=CC[C@@H](C[C@H](OC)[C@@]3(CO3)[C@@H](OC)C[C@@H](OC)[C@@H]1C)O2	3.02% (inactive)
COc1ccc(-n2nnnc2C(c2cccc3ccccc23)N2CCC(n3c(=O)[nH]c4ccccc43)CC2)cc1 (stereo not given)	22.7% (active)
COC(=O)C1=C(c2ccc(F)cc2OCc2ccccc2)C[C@@H]2CC[C@H]1N2C(=O)NCc1ccc(Cl)cc1	17.6% (inactive)
O=C(NCC(c1cccnc1)N1CCN(c2ccccc2)CC1)Oc1ccccc1 (stereo not given)	0.63% (inactive)
O=C(Cn1c(=O)n(CC2CS2)c2ccccc21)N1CCCCC1 (stereo not given)	-0.6% (inactive)
